Measured values: the supplement of paper PMC11732987, “Enantioselective OTUD7B fragment discovery through chemoproteomics screening and high-throughput optimisation” (Communications Chemistry, 2025)

Assays:
Assay in all cases: log2 ratio of Biotin-Ahx-Ub-VS probe labelling (fragment/DMSO); higher = less target engagement (more negative = stronger competition), active = hit call of the paper (q ≤ 0.05, log2 ratio ≤ -1)
Conditions in all cases: compound concentration: 200 uM; treatment time: 3 h
USP42 = target: T1, USP42 (UniProt Q9H9J4)
T1 sequence (whole entry): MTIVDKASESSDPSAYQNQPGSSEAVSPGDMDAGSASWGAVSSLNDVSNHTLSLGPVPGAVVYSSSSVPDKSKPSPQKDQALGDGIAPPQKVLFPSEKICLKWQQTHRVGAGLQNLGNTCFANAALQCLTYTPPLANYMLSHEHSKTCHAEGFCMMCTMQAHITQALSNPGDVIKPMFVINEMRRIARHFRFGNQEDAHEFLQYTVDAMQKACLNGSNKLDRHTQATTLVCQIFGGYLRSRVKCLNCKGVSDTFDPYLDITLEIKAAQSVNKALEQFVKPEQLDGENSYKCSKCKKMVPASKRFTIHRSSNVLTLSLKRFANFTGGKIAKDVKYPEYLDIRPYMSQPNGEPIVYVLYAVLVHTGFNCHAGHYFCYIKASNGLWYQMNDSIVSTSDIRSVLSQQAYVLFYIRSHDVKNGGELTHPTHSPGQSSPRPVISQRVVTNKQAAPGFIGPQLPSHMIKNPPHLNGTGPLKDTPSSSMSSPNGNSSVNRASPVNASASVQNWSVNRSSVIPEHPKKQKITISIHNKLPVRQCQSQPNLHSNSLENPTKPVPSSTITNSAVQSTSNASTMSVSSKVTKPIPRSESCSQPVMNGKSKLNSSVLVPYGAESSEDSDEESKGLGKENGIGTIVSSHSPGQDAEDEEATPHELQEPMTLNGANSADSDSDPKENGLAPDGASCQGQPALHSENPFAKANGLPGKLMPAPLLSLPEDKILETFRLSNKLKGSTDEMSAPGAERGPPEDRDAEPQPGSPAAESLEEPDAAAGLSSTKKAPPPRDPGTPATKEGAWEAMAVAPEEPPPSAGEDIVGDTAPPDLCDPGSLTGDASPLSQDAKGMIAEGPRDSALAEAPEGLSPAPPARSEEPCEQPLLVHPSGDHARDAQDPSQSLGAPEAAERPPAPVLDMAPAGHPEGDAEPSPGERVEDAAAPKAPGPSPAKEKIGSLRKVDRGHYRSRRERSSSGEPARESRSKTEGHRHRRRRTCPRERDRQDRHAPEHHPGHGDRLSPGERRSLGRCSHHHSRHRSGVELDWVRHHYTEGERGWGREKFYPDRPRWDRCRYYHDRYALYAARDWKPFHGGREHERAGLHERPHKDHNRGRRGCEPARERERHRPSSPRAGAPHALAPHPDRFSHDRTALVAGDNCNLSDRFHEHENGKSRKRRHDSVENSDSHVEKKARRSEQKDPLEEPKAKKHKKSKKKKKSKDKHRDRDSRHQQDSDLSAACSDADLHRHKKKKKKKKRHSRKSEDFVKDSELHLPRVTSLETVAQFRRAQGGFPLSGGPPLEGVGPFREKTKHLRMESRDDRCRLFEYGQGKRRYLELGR
Summary of the method: (§1)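 In triplicate, 495 µg of HEK293T lysate per sample was incubated with fragment at 200 µM or vehicle for 3 h. Biotin-Ahx-Ub-VS was then added to 0.5 µM final for 1 h, and labelled DUBs were captured with NeutrAvidin, digested with LysC and trypsin, and measured by diaPASEF LC-MS/MS. Data are average log2 fragment/vehicle ratios by unpaired t-test from global-median-normalised Spectronaut label-free quantities, restricted to proteins with ≥2 unique peptides.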

USP46 = USP46 (UniProt P62068)
Summary of the method: as §1

USP47 = target: T2, USP47 (UniProt Q96K76)
T2 sequence (whole entry): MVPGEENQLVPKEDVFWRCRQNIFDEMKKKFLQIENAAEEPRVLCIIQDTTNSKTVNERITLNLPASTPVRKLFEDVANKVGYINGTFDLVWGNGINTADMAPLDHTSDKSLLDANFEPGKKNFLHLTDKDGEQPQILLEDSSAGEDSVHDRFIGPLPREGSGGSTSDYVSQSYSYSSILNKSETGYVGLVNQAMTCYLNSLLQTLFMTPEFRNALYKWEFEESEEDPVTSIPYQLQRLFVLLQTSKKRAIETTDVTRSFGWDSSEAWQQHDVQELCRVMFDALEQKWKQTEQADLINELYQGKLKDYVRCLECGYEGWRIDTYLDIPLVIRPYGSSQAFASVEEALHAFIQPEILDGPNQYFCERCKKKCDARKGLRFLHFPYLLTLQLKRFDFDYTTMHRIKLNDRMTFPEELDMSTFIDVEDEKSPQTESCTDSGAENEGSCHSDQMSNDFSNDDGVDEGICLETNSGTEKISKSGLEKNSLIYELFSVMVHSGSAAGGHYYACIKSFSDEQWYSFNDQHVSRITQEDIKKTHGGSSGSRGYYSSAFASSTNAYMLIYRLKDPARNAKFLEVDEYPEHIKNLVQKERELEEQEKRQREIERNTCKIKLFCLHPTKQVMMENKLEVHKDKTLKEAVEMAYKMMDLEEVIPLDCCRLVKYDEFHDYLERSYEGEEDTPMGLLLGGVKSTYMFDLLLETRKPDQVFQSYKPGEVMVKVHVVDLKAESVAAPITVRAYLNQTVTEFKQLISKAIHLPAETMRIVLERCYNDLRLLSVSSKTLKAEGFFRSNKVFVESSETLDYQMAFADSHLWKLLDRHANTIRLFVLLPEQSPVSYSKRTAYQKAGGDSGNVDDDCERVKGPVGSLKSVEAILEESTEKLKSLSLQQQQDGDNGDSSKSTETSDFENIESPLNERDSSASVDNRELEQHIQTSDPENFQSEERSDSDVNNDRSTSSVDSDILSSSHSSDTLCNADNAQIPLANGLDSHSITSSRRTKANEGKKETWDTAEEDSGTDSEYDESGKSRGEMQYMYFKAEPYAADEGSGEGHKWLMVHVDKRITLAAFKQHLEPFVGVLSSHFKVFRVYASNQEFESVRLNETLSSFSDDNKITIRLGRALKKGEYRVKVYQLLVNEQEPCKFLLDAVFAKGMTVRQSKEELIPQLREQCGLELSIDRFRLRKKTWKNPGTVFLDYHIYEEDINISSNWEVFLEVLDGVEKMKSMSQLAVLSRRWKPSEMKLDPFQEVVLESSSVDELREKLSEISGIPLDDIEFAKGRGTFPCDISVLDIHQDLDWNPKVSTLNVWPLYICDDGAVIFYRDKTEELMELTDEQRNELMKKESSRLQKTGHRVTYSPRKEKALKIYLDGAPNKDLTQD
Summary of the method: as §1

USP48 = target: T3, USP48 (UniProt Q86UV5)
T3 sequence (whole entry): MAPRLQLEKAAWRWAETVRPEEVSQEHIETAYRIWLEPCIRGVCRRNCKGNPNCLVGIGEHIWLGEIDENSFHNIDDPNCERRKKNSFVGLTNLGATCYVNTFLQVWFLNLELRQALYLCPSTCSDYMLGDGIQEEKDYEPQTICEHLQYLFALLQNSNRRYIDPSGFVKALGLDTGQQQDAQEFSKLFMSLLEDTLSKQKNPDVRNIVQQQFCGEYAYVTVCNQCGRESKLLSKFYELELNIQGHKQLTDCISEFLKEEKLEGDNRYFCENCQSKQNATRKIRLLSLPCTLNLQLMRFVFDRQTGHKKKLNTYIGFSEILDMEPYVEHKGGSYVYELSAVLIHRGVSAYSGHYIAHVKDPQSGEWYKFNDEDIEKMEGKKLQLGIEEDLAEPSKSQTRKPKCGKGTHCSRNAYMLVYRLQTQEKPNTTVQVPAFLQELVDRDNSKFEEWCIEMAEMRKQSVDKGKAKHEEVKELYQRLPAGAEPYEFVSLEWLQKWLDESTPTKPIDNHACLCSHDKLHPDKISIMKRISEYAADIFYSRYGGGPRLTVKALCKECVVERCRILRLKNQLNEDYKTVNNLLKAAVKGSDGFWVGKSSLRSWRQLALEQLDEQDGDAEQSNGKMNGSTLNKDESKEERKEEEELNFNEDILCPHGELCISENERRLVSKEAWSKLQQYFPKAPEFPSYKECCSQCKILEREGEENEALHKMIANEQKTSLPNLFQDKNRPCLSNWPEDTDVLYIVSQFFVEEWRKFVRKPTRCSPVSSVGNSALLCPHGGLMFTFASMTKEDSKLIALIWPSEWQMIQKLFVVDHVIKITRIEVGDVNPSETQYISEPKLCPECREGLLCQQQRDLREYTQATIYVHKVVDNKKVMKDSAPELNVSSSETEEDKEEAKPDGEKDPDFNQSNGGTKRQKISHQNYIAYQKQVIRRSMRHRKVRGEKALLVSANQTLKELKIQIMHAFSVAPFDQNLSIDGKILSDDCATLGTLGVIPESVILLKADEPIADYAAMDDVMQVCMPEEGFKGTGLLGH
Summary of the method: as §1

USP5 = target: T4, USP5 (UniProt P45974)
T4 sequence (whole entry): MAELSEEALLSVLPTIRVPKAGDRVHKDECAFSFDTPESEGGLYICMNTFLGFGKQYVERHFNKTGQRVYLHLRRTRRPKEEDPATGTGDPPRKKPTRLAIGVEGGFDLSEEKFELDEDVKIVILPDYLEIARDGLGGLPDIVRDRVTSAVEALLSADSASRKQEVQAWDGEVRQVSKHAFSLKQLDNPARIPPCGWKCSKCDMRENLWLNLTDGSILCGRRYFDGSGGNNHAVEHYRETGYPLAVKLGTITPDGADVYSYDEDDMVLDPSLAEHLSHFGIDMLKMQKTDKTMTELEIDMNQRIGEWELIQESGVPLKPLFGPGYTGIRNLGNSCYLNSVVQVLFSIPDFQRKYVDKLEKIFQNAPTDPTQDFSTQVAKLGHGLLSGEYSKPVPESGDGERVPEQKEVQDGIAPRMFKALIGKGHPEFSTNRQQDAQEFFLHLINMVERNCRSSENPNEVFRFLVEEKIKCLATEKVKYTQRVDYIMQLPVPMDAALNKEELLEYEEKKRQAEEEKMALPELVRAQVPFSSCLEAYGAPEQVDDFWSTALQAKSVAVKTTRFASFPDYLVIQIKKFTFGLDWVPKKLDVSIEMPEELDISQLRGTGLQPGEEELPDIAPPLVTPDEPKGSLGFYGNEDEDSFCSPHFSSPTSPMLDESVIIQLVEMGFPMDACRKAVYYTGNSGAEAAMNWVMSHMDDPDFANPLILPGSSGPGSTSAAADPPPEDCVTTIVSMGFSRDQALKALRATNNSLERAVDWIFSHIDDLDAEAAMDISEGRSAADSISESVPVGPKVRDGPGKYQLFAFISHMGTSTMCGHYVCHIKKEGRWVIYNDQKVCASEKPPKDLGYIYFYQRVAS
Summary of the method: as §1

USP54 = USP54 (UniProt Q70EL1)
Summary of the method: as §1

USP7 = USP7 (UniProt Q93009)
Summary of the method: as §1

USP8 = target: T5, USP8 (UniProt P40818)
T5 sequence (whole entry): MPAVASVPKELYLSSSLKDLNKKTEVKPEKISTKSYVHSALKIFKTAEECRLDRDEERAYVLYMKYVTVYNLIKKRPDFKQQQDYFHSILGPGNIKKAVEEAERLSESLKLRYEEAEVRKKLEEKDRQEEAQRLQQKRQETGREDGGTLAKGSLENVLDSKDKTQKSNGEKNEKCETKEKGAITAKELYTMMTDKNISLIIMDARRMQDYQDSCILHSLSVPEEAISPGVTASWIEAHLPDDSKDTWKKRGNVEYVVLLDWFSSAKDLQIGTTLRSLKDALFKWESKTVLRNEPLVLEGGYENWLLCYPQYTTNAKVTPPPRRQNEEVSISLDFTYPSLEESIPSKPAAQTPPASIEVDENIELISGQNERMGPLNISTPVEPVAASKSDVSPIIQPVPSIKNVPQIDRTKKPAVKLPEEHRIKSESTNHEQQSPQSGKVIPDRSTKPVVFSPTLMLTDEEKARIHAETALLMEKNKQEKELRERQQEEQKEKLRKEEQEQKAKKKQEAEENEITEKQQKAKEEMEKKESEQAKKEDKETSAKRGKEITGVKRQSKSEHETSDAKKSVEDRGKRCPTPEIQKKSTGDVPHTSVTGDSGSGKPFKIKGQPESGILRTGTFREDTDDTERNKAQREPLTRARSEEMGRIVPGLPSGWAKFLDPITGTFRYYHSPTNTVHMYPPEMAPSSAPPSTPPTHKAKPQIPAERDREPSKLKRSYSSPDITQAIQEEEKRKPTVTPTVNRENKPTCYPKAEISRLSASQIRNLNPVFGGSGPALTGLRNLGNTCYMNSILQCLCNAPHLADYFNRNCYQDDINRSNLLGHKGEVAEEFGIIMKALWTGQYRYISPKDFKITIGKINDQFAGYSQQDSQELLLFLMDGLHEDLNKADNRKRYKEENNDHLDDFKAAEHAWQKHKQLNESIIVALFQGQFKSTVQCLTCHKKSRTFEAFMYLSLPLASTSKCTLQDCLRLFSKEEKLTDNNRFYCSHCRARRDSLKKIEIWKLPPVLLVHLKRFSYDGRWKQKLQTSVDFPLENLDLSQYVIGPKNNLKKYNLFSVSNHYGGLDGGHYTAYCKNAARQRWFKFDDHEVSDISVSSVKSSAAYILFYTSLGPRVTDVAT
Summary of the method: as §1

Measured: log2 ratio of Biotin-Ahx-Ub-VS probe labelling

Chain of USP54 (Q70EL1 whole entry): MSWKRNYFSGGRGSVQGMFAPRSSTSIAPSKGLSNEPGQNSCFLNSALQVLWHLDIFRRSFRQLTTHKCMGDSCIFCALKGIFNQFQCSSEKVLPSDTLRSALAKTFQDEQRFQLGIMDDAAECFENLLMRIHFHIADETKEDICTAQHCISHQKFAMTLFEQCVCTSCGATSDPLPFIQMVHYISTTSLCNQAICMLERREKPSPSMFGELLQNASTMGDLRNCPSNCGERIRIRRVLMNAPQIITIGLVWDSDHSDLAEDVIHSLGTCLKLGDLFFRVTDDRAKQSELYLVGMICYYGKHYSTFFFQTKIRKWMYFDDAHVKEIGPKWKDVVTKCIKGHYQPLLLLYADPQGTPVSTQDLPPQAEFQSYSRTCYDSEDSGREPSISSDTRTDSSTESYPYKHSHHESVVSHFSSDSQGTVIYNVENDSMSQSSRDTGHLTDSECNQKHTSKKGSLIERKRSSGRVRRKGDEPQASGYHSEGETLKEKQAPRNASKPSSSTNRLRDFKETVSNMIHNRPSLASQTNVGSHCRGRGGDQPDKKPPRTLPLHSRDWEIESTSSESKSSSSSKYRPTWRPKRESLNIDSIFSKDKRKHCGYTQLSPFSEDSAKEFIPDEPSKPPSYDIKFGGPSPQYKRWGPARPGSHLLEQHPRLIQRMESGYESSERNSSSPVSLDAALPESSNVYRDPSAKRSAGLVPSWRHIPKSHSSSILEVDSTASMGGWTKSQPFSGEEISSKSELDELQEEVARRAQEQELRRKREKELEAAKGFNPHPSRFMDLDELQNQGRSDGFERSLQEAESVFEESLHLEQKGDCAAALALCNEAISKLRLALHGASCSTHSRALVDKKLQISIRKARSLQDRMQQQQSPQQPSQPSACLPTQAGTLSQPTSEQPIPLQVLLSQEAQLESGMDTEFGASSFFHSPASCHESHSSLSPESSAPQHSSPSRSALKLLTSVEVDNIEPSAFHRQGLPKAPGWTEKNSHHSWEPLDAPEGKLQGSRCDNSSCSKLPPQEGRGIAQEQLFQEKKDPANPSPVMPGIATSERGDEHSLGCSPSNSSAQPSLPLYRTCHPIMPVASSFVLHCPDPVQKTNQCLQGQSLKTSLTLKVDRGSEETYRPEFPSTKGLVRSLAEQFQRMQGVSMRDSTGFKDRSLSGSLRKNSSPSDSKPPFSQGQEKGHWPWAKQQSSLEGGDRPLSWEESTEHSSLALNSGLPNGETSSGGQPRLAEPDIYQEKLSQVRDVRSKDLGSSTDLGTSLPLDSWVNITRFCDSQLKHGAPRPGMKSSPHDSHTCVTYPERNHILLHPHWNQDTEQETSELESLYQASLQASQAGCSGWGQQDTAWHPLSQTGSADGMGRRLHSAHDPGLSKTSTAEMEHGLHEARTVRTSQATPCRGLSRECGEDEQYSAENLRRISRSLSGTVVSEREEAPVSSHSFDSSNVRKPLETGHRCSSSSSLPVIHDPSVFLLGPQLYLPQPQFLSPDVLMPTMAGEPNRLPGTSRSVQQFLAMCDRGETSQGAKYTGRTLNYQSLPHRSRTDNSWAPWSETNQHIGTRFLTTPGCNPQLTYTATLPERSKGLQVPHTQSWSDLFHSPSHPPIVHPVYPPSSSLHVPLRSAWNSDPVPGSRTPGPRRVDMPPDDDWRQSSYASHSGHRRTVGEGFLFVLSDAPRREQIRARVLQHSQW
Chain of USP7 (Q93009 whole entry, looked up): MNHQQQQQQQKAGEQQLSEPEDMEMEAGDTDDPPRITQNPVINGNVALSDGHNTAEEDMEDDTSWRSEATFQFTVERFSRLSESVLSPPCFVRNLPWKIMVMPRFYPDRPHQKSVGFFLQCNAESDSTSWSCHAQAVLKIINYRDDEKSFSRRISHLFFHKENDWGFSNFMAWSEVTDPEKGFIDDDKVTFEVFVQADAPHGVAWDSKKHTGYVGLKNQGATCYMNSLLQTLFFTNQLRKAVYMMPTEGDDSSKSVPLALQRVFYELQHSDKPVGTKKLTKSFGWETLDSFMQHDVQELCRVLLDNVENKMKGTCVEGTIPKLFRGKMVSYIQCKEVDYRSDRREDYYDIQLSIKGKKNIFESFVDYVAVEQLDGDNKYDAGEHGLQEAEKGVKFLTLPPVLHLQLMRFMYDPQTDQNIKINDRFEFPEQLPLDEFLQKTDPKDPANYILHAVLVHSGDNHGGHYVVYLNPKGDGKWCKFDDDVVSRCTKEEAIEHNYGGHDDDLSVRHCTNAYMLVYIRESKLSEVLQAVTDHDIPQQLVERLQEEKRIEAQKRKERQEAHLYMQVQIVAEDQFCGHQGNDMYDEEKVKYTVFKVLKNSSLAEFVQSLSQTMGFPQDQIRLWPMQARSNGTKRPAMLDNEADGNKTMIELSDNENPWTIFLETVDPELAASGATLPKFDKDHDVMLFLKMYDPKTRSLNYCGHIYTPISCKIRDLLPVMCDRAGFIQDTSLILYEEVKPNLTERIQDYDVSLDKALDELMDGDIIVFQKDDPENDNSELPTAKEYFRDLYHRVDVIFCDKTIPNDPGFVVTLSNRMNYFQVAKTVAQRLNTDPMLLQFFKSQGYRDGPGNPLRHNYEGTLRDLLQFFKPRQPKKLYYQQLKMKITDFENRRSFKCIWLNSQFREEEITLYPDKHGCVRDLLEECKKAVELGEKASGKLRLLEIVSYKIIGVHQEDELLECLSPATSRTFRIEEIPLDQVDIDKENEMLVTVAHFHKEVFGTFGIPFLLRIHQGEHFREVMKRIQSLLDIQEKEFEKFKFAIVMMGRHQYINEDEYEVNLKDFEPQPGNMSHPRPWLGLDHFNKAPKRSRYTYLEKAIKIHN
Chain of USP46 (P62068 whole entry): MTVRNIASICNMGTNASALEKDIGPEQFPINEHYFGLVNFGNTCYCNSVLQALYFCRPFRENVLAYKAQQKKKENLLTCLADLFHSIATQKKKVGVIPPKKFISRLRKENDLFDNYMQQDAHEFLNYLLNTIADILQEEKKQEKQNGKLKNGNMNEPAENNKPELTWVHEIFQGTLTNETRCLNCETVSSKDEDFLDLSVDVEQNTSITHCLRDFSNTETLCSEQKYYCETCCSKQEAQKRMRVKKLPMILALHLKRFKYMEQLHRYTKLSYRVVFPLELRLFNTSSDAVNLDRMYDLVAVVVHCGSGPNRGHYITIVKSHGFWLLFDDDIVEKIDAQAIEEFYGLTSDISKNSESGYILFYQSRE

O=C(O)C1Cc2ccccc2CN1C(=O)CCl (stereo not drawn)
inactive: USP42 -0.449 | USP46 -0.111 | USP47 -0.301 | USP48 -0.543 | USP5 -0.0229 | USP54 0.788 | USP7 -0.333 | USP8 -0.283
